An excerpt weighted towards active compounds, which were near 19% of everything screened.
TGFb inhibitor = TGF-b pathway inhibition; hit rate 1.2% among 410,000; Potency, µM (highest dose often 46.1 µM), usual class: inhibitors; HepG2 CAGA-GFP TGF-b/SMAD3 reporter, GFP fluorescence, 18 h; TGF-beta stimulated, 500 pg/mL final; further: nearly all actives have a fitted effect of over 65% in size
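Per well, imaged GFP fluorescence of HEPG2 CAGA-GFP cells gives the signal; cells get compound, then TGF-beta (500 pg/mL final), 18 h at 37 degrees C; %Activity versus -TGF-beta and +DMSO controls.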
DT40 TDP1 CPT = growth inhibition of DT40 Tdp1-/-;hTDP1 cells with camptothecin (screen for TDP1 inhibitors); chicken DT40 Tdp1-/-;hTDP1 cells + 20 nM CPT, ATP luminescence, 48 h; Potency, µM (series often up to 46.2 µM), most hits filed as inhibitors; hit rate 12% among 420,000; further: nearly all actives have a fitted effect of over 55% in size
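Cell growth measured by CellTiter-Glo luminescence after a minimum 48 h, 37 C compound exposure with 20 nM CPT in Tdp1-knockout DT40 cells stably expressing hTDP1, seeded 400/well; qHTS titration format.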
DT40 TDP1 no CPT = qHTS for Inhibitors of human tyrosyl-DNA phosphodiesterase 1 (TDP1): qHTS in cells in absence of CPT; hit rate 15% among 420,000; DT40 Tdp1-/- hTDP1 cells, no CPT, ATP luminescence, 48 h; Potency, µM (top dose mostly 46.2 µM), most hits filed as inhibitors; AID 686978, 2013; further: nearly all actives have a fitted effect of over 55% in size
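A cellular qHTS used chicken DT40 cells lacking endogenous Tdp1 but carrying stably transfected human TDP1. Compounds were applied without camptothecin, and cell growth kinetics were judged by ATP-dependent luminescence after ≥48 hr.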
IL1B secr inh = inflammasome signaling inhibition, IL-1 beta readout | THP-1 LPS/ATP IL-1B secretion, AlphaLISA, 16 h; active compounds read low | activity change, % at 57.5 µM | hit rate 4.7% among 360,000 | AID 743279; in the data active means activity change below about -50%; inconclusive means mostly about -30% to -49%
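Secreted IL-1B measured by AlphaLISA bead assay after 16 h compound exposure of THP-1 cells; compounds (final up to 57.5 uM) added 1 h before LPS (250 ng/mL) and ATP (1.25 mM) stimulation; lower signal means less secretion.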
HepG2 tox = counter-screen for TGF-b inhibitors: cytotoxicity in HepG2 cells; HepG2 CAGA-GFP viability, ATP luminescence, 18 h; Potency, µM (doses to about 46.1 µM), most hits filed as cytotoxic; hit rate 0.76% among 410,000; AID 588856
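CellTiter-Glo luminescence gave cytotoxicity after 18 hours at 37 degrees C. The cells were HepG2 CAGA-GFP in 1% FBS DMEM, stimulated with 500 pg/mL TGF-beta after compound addition. %Activity was normalised to no-cell wells (complete cell-killing) and DMSO (no toxicity), and curves were fitted and classified.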
TDP1 inh = inhibitors of human tyrosyl-DNA phosphodiesterase TDP1; Q9NUW8; recombinant TDP1, AlphaScreen DNA substrate cleavage; Potency, µM (top dose mostly 130 µM), most hits filed as inhibitors; hit rate 0.28% among 350,000; AID 485290; further: nearly all actives have a fitted effect of over 40% in size
Target sequence (Q9NUW8 whole entry, looked up): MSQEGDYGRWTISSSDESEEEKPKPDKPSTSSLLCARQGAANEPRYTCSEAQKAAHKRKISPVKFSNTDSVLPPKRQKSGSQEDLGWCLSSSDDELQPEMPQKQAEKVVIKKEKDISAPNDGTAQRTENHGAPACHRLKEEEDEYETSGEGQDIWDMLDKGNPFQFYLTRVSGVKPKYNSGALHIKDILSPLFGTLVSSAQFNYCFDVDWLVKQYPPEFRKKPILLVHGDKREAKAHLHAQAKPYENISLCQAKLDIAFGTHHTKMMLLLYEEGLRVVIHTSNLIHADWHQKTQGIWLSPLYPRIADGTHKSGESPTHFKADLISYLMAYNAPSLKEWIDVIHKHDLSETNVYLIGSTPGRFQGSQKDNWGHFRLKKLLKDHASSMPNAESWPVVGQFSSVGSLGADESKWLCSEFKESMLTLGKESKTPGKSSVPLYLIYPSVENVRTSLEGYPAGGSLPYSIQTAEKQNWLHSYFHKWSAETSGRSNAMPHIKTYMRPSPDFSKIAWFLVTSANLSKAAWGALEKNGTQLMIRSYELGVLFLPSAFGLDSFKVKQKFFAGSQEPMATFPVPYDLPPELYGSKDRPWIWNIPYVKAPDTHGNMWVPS
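Recombinant human Tdp1 (E. coli-expressed, 1 nM final) preincubated with compounds 15 min at room temperature, then 5'-biotin/3'-phosphotyrosine-FITC DNA substrate (15 nM final) added for 5 min. AlphaScreen beads (10 ug/ml final) added 10 min; cleavage lowers signal.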
Of the large screens only hits and unclear results are named; the others gave an inactive call. Unless noted, the call rests on the fitted dose curve; in most records, active means well fitted curve in the direction sought with a large enough effect; inconclusive means small, poorly fitted or top-dose-only effect, or another doubt; inactive means no such curve, though single readings can be large; an effect the other way counts as inactive or inconclusive.

COc1cccc(-c2ccc(O)c(CNCc3cccc(OC)c3OC)c2)n1	DT40 TDP1 no CPT inconclusive (no result: TGFb inhibitor, IL1B secr inh, HepG2 tox, TDP1 inh)
Fc1ccc(-c2nc3n(n2)Cc2ccccc2-3)cc1	TGFb inhibitor inconclusive, DT40 TDP1 no CPT inconclusive, HepG2 tox 8.91µM
CNC(=O)CSc1nc(N)c2c3c(sc2n1)CCC3	none
CCn1ccc(C(=O)Nc2ccc(S(=O)(=O)Nc3ccccc3OC)cc2)n1	DT40 TDP1 no CPT inconclusive
COc1cc(Cl)c(C)cc1NC(=O)c1sc2nc3n(c(=O)c2c1C)CCCCC3	none (no result: IL1B secr inh)
CC(C)c1ccc(N(CC(=O)O)S(=O)(=O)c2ccc3[nH]c(=O)c(=O)[nH]c3c2)cc1	none (no result: IL1B secr inh)
O=C(C1CC1)N(CCN(Cc1ccccc1)C(=O)C1CC1)Cc1ccccc1	DT40 TDP1 CPT 16µM, DT40 TDP1 no CPT 13µM
FC(F)(F)c1ccc(CN2C[C@@H]3C(c4ccc(Cl)nc4)C4(c5cccnc5)CC3(C4)[C@H]2c2ccccc2)cc1 (some centres not stated)	TGFb inhibitor inconclusive, DT40 TDP1 CPT inconclusive, DT40 TDP1 no CPT 16.4µM
Oc1cc(NCCc2cccnc2)cc2cccnc12	TGFb inhibitor inconclusive, HepG2 tox 11.2µM (no result: DT40 TDP1 CPT, DT40 TDP1 no CPT, IL1B secr inh)
COc1ccc(S(=O)(=O)N(CCO)c2ccccc2CN(C)C/C=C/c2ccc(Cl)cc2)cc1	DT40 TDP1 CPT 11.6µM, DT40 TDP1 no CPT 14.6µM (no result: TGFb inhibitor, IL1B secr inh, HepG2 tox)
COc1ccc(-c2nn(-c3ccccc3)cc2/C=N/NC(=O)c2cccc(S(=O)(=O)Nc3ccccc3OC)c2)cc1	none
Cc1ccccc1-c1nn(-c2ccccc2)cc1C(=O)NCC(c1ccco1)N1CCCC1 (configuration not stated)	DT40 TDP1 CPT 21µM, DT40 TDP1 no CPT 18µM, IL1B secr inh inconclusive
Fc1ccc2[nH]c3c(NCc4ccco4)ncnc3c2c1	TGFb inhibitor inconclusive, DT40 TDP1 CPT 7.1µM, DT40 TDP1 no CPT 8.9µM (no result: IL1B secr inh)
Cc1ccc(OCC(=O)Nc2ccc(-c3nc4ccccc4o3)cc2)c(C)c1	none (no result: IL1B secr inh)
CCCNC(=S)Nc1ccc(Nc2ccccc2)cc1	DT40 TDP1 CPT inconclusive, DT40 TDP1 no CPT inconclusive, IL1B secr inh inconclusive
Cc1ccc(NC(=C(C#N)C#N)c2ccccc2)cc1	DT40 TDP1 CPT inconclusive, DT40 TDP1 no CPT 11.6µM (no result: TDP1 inh)
O=C(c1ccc(COc2ccccc2Br)o1)N1CCCCCC1	TGFb inhibitor inconclusive, DT40 TDP1 CPT 21µM, DT40 TDP1 no CPT inconclusive
CCNC(=O)Nc1ccc2c(c1)c(=O)n(C)n2CC=C(C)C	none (no result: TDP1 inh)
COc1ccc(NC(=O)c2cccc(N3C(=O)C4C5C=CC(C6CC56)C4C3=O)c2)cc1 (configuration not stated)	DT40 TDP1 CPT inconclusive, DT40 TDP1 no CPT 20.6µM
C=CCNC(=O)C(=O)NCCOc1ccccc1Cl	DT40 TDP1 CPT 12µM, DT40 TDP1 no CPT inconclusive
Cc1nonc1C(=O)N1CCCC(Nc2ccc(C(C)C)cc2)C1 (configuration not stated)	DT40 TDP1 no CPT 2.3µM
CC/C=C\C/C=C\C/C=C\CCCCCCCCCCCC(=O)O	none (no result: TGFb inhibitor, IL1B secr inh, HepG2 tox)
Cc1nnsc1C(=O)NC(C)c1ccccc1 (configuration not stated)	DT40 TDP1 CPT inconclusive
COC(=O)CNC(=O)C1(CC(C)C)C=CCN1C(C)=O (configuration not stated)	none (no result: TGFb inhibitor, DT40 TDP1 CPT, DT40 TDP1 no CPT, IL1B secr inh, HepG2 tox)
O=C(COc1ccccc1Cl)Nc1ccc(C(=O)N2CCCCC2)cc1	DT40 TDP1 CPT inconclusive, DT40 TDP1 no CPT inconclusive (no result: TDP1 inh)
CC1(C)O[C@@H]2[C@H](O1)[C@@H](COS(=O)(=O)O)O[C@H]2n1cnc2c(N)ncnc21	none (no result: TGFb inhibitor, DT40 TDP1 CPT, DT40 TDP1 no CPT, IL1B secr inh, HepG2 tox)
CCNC(=S)Nc1cc(OC)c(NC(=O)c2ccco2)cc1OC	none
CN1CC[C@H](c2c(O)cc(O)c3c(=O)cc(-c4ccccc4Cl)oc23)[C@@H](O)C1	TGFb inhibitor 0.22µM (no result: DT40 TDP1 CPT, DT40 TDP1 no CPT, IL1B secr inh)
OC[C@@H]1CN(CCN2CCOCC2)C[C@H](n2cnc3c(NC4CCC4)ncnc32)O1	none (no result: TDP1 inh)
COc1ccc2cc(C#N)c(SCC(=O)OCc3ccccc3)nc2c1	none (no result: IL1B secr inh)
Cc1ccc(NC(=O)C(=O)c2cc(C)n(-c3ccc(F)cc3)c2C)cc1C	TGFb inhibitor inconclusive, DT40 TDP1 CPT inconclusive, DT40 TDP1 no CPT 20.6µM (no result: IL1B secr inh)
CCC(NC(=O)Nc1cc(OC)ccc1OC)c1c(-n2cccc2)sc2c1CCN(CC)C2 (configuration not stated)	DT40 TDP1 CPT inconclusive, DT40 TDP1 no CPT 23µM (no result: IL1B secr inh)
O=C(CN1CCN(S(=O)(=O)c2ccccc2F)CC1)Nc1ccnn1C1CCCC1	DT40 TDP1 CPT inconclusive, DT40 TDP1 no CPT 21µM
c1ccc(-c2cc(NCCN3CCCCC3)c3ccccc3n2)cc1	TGFb inhibitor inconclusive, DT40 TDP1 CPT 23µM, DT40 TDP1 no CPT 16µM, IL1B secr inh -99 (no result: TDP1 inh)
COc1cc(NC(=O)c2cccs2)c(OC)cc1NC(=O)CCC(=O)Nc1ccc(C)cc1	none (no result: TDP1 inh)
Cc1ccc2c(=O)cc(C(=O)Nc3c(C)n(C)n(-c4ccccc4)c3=O)oc2c1C	none (no result: IL1B secr inh)
Cc1ccc(S(=O)(=O)n2nc(C)c(Br)c2C)c(C)c1C	TGFb inhibitor inconclusive, DT40 TDP1 CPT inconclusive, DT40 TDP1 no CPT 21µM
COc1ccc(C(=O)n2cnc3ccccc32)cc1[N+](=O)[O-]	none
CC(NCC(=O)Nc1cc(S(=O)(=O)N2CCOCC2)ccc1Cl)c1ccc(Cl)cc1Cl (configuration not stated)	TGFb inhibitor inconclusive, DT40 TDP1 CPT inconclusive, DT40 TDP1 no CPT 23µM, IL1B secr inh -52 (no result: TDP1 inh)
CCOC(=O)c1cc2c(N)c(C(=O)c3cc(C#N)c(SC)nc3C)sc2nc1C	TGFb inhibitor inconclusive, DT40 TDP1 CPT 13µM, DT40 TDP1 no CPT 10µM
Fc1ccccc1N1CCN(c2ncc3c(n2)CCN(Cc2cc(Br)cs2)C3)CC1	TGFb inhibitor inconclusive, DT40 TDP1 CPT inconclusive (no result: IL1B secr inh)
CCOc1ccccc1NC(=O)N1CCc2c(sc(C)c2CC)C1c1ccccc1 (configuration not stated)	DT40 TDP1 CPT inconclusive, DT40 TDP1 no CPT 15µM (no result: IL1B secr inh)
CCNC(=S)Nc1cccc(S(=O)(=O)Nc2ccccc2OC)c1	DT40 TDP1 CPT inconclusive, DT40 TDP1 no CPT 23µM (no result: TDP1 inh)
Cc1cccc(N2CCn3c2nc2c3c(=O)n(CCCc3ccccc3)c(=O)n2C)c1	DT40 TDP1 no CPT inconclusive (no result: IL1B secr inh)

Screening results (PubChem)
